The text below walks through data of PubChem BioAssay.

Assay [1] can be described thus: compounds binding Alexa647 anti-His antibody – biochemical, small-molecule microarray, 635 nm fluorescence, artefact control for SMM control protein annotation, primary screen (AID 1128).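 Also: score merges feature fluorescence with signal-to-noise for each printed compound spot.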 To be noted: higher = more signal.
The subject of assay [2] is Human papillomavirus type 1a E7 protein (residues 1-88). Briefly: HPV1a E7 small-molecule binders, primary screen, biochemical, small-molecule microarray, residues 1-88, 635 nm (AID 1129). The conditions noted are these: small-molecule microarray binding, fluorescence 635 nm; higher = more signal.
For assay [3], the target named is Focal adhesion kinase 1 (Homo sapiens) (UniProt Q05397). Briefly: PTK2 protein binding on printed compound slides – biochemical, small-molecule microarray, 635/667 nm fluorescence, BSA, DTT, primary screen (AID 1130).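 Also: composite of spot emission at 667 nm and signal to noise over triplicate slides.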 The conditions noted are these: 635 nm fluorescence, higher = more signal.
Sequence of Focal adhesion kinase 1 (Homo sapiens) (Q05397 whole entry, looked up): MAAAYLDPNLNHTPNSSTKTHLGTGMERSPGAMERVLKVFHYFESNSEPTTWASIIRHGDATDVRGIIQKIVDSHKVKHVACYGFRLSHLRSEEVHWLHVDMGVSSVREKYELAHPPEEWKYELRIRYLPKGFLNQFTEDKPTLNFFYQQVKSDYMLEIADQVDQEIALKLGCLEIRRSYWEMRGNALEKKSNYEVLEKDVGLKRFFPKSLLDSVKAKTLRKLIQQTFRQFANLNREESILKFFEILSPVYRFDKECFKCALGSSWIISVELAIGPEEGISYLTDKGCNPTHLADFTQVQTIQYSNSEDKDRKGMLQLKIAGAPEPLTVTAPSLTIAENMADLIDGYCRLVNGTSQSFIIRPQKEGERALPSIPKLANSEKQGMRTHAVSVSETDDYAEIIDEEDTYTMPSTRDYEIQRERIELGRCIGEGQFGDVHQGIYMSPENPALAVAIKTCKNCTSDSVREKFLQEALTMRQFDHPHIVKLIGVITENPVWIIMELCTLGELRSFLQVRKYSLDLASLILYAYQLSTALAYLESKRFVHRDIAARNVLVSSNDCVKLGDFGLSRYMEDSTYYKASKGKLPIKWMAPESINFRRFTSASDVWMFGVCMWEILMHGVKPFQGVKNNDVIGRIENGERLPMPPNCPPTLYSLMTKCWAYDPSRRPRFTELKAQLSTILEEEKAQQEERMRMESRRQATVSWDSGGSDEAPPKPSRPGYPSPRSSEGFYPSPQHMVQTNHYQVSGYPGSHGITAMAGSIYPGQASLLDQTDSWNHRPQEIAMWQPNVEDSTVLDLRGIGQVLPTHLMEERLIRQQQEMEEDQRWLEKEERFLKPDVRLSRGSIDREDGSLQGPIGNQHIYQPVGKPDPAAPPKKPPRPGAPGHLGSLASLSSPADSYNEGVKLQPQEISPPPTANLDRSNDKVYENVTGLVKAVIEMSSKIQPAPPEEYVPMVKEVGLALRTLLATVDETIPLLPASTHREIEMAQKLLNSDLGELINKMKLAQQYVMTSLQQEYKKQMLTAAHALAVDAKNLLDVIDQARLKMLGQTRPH
For assay [4], the system named is Fibrinogen (Alexa647-labelled). The assay can be described thus: Alexa647-fibrinogen binding to printed small molecules – biochemical, small-molecule microarray, 635/667 nm fluorescence, artefact control for SMM control-protein annotation, profiling panel (AID 1131).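 Also: z-score merges 667 nm fluorescence with per-spot signal-to-noise over triplicate slides.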 To be noted: fibrinogen-A647 binding fluorescence, higher = more signal.
Assay [5] concerns the target Follistatin (Homo sapiens) (UniProt P19883). The assay can be described thus: FST protein binding to printed compounds – biochemical, small-molecule microarray, 635/667 nm fluorescence, primary screen (AID 1132). The conditions noted are these: 635 nm fluorescence, higher = more signal.
Assay [6] concerns the target Fibroblast growth factor 2 (Homo sapiens) (UniProt P09038). Briefly: basic fibroblast growth factor binding to printed compounds – biochemical, small-molecule microarray, 635/667 nm fluorescence, primary screen (AID 1133). The conditions noted are these: FGF2, fluorescence 635/667, higher = more signal.
A short description of assay [7]: JC-1 mitochondrial potential readout, lung cancer cells – cell-based, A549, JC-1 fluorescence, basal, 24 h, 100 nL, profiling panel (AID 1138).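 Also: A549 lung adenocarcinoma cells under basal conditions with no added stimulus; test concentration not given here.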 The conditions noted are these: higher = more signal.
Another assay relates to Lefty1. The assay can be described thus: Lefty1 protein binding to printed compounds – biochemical, small-molecule microarray, 635/667 nm fluorescence, primary screen (AID 1139). To be noted: fluorescence 635/667, higher = more signal.
Assay [8] deals with wheat germ agglutinin (Triticum aestivum), Alexa647-labelled. Briefly: Alexa647-WGA lectin binding to printed small molecules – biochemical, small-molecule microarray, 635/667 nm fluorescence, artefact control for SMM control-protein annotation, profiling panel (AID 1140).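 Also: score merges 667 nm feature emission with signal to noise over triplicate slides.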 The conditions noted are these: WGA-A647 binding, 635 nm fluorescence, higher = more signal.
The target in assay [9] is Luciferin 4-monooxygenase (Photinus pyralis) (UniProt P08659). Briefly: inhibition of purified Photinus pyralis luciferase – biochemical, luminescence, purified enzyme, 2006 set, primary screen (AID 1141).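 Also: cell-free assay with purified firefly luciferase at 100 ng per well in PBS; test concentration not given here.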 To be noted: purified firefly luciferase, SteadyGlo luminescence, 30 min; higher = more signal, called active from +8 up or from −8 down.
Sequence of Luciferin 4-monooxygenase (Photinus pyralis) (P08659 whole entry, looked up): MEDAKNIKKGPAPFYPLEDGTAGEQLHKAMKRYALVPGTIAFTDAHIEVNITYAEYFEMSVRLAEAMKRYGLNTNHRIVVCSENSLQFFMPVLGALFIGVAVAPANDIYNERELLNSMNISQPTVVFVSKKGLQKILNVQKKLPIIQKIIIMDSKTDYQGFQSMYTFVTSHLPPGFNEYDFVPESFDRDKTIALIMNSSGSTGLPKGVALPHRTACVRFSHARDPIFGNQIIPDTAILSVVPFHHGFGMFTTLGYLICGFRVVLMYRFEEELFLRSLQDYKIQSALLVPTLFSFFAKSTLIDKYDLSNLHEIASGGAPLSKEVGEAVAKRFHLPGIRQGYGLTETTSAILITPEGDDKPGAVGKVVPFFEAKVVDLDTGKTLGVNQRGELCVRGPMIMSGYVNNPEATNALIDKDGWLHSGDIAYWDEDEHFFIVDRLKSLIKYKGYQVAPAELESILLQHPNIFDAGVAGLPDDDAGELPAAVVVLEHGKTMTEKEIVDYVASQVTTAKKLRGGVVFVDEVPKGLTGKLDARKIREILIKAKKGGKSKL
Assay [10] deals with Wnt5a (protein binding on small-molecule microarray). Briefly: small molecules binding Wnt5a protein – biophysical, small-molecule microarray, 635/667 nm fluorescence, primary screen (AID 1142).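 Also: fluorescence read at 667 nm with signal to noise per printed feature.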 The conditions noted are these: 635 nm fluorescence, higher = more signal.
Assay [11] in a line: ATP-based viability of Huh7 replicon cells – cell-based, CellTiter-Glo luminescence, basal, 48 h, cytotoxicity control for HCV replication inhibitor project, primary screen (AID 1143).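 Also: Huh7 hepatoma cells carrying a hepatitis C replication reporter with no stimulus; test concentration not given here.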 The conditions noted are these: higher = more signal, called active from +8 up or from −8 down.
Assay [12] in a line: basal CRE-LacZ reporter activity in PC12 – cell-based, unstimulated, primary screen (AID 1145). The conditions noted are these: no forskolin, luminescence, 4.5 h, higher = more signal, called active from +8 up or from −8 down.
Assay [13] is described as follows: forskolin-driven CRE-LacZ activity in PC12 – cell-based, CRE-LacZ reporter, forskolin-stimulated, primary screen (AID 1146).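 Also: PC12 cells with 6xCRE LacZ reporter stimulated by forskolin 10 µM; beta-galactosidase reporter signal reflecting CREB driven transcription.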 To be noted: luminescence, 4.5 h, higher = more signal, called active from +8 up or from −8 down.
In assay [14] the target is Streptavidin (Streptomyces avidinii) (UniProt P22629). Briefly: compounds binding control protein streptavidin – biophysical, small-molecule microarray, 635/667 nm fluorescence, artefact control for SMM compound annotation, primary screen (AID 1147).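 Also: signal reflects streptavidin binding to arrayed compounds as a control protein.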 The conditions noted are these: higher = more signal.
Sequence of Streptavidin (Streptomyces avidinii) (P22629 whole entry, looked up): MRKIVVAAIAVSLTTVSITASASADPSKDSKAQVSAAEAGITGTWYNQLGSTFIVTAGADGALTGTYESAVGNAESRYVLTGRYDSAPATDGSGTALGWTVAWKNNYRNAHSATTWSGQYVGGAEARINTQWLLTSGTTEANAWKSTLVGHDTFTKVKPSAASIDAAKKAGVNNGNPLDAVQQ
Assay [15] is described as follows: probe aInhba binding on compound microarray – biochemical, small-molecule microarray, 635/667 nm fluorescence, primary screen (AID 1148).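 Also: score merges 667nm spot fluorescence with signal-to-noise for antibody binding to printed compounds.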 The conditions noted are these: higher = more signal.
For assay [16], the target named is Torsin-1A (Homo sapiens) (UniProt O14656). The assay can be described thus: TOR1A wild-type binding on microarray – cell lysate, small-molecule microarray, lysate, 635/667 nm, primary screen (AID 1149). The conditions noted are these: COS7 hTOR1A-WT lysate, 635 nm fluorescence, higher = more signal.
Sequence of Torsin-1A (Homo sapiens) (O14656 whole entry, looked up): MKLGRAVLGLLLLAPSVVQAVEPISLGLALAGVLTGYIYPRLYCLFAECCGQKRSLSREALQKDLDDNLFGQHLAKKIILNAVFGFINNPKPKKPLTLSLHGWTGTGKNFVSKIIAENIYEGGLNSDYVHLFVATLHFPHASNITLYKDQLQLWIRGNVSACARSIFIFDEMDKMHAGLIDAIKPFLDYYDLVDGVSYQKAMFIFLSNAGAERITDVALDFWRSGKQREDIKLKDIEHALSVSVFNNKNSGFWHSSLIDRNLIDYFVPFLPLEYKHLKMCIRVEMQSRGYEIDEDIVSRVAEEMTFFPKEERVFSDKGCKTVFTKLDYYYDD
The target is the same in assay [17]. The assay can be described thus: torsin A mutant lysate binding on microarrays – cell lysate, small-molecule microarray, COS7 lysate, 635/667 nm fluorescence, primary screen (AID 1150).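 Also: score pools 667 nm emission and signal to noise measuring lysate protein binding.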 The conditions noted are these: COS7 hTOR1A mutant lysate, 635 nm fluorescence, higher = more signal.
For assay [18], the system named is Sonic hedgehog protein (Shh). Briefly: Sonic hedgehog microarray binding compounds – biochemical, small-molecule microarray, 635/667 nm fluorescence, primary screen (AID 1151).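 Also: Shh protein binding to compounds spotted on small-molecule microarray slides; score combines spot fluorescence intensity with signal-to-noise across triplicate slides.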 To be noted: 635 nm fluorescence, higher = more signal.

The source made the active and inactive calls.

Sequence of Fibroblast growth factor 2 (Homo sapiens) (P09038 whole entry, looked up): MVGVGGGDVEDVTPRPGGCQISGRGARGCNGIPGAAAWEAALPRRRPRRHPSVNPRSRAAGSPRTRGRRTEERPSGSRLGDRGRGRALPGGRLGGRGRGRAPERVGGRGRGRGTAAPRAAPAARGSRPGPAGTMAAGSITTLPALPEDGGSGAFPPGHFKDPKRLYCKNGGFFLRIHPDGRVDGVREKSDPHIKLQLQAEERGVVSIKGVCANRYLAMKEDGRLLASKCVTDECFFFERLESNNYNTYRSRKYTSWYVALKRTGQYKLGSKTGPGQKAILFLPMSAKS
Sequence of Follistatin (Homo sapiens) (P19883 whole entry, looked up): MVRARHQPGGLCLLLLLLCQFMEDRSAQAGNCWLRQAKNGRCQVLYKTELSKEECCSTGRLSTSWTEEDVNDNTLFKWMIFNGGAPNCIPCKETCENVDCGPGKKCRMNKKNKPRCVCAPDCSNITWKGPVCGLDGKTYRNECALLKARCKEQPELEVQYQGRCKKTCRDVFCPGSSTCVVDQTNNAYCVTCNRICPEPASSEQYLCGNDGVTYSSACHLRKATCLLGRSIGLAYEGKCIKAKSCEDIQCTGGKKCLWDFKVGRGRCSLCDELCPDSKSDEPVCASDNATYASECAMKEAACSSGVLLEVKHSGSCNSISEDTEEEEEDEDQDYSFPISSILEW

As for `C=CCOC(=O)[C@@H]1[C@H]2C(=O)O[C@H](c3ccccc3)[C@H](c3ccccc3)N2[C@H](c2ccc(OCCOC(=O)[C@H]3C[C@H]4C(=O)N5CCC[C@H]5C(=O)N4[C@H]3c3ccc(O)cc3)cc2)[C@@]12C(=O)Nc1ccccc12`, the composite z-score in assay [1] worked out at 0.912; in [2], 1.2; in assay [3], 0.782; in assay [4], 0.81; in assay [5], 1.37; in [6], 1.58. The composite z-score came out at 0.872 in the assay with Lefty1; 0.93 in [8]; 1.32 in assay [10]; 0.239 in assay [14]; 1.03 in [15]; 0.885 with Torsin-1A (Homo sapiens) [16]. Moreover, the composite z-score is 0.283 with Torsin-1A (Homo sapiens) [17] and 1.68 in assay [18]. In addition, the z-score in [7] was -1.47; in [9] it was -0.803 (inactive); in [11] it was -3.23 (inactive); in assay [12], -0.402 (inactive); in assay [13], -1.32 (inactive).

`CC(C)CNC(=O)[C@@]1(C)c2ccccc2C(=O)N(Cc2ccc(OC(F)(F)F)cc2)[C@H]1c1ccc(CO)cc1`: the composite z-score in assay [1] is 0.206; in assay [2], 0.325; in [3] it was -0.0752; in [4], -0.0439; in [5], -0.27; in assay [6] it was 0.192. Further, the composite z-score with Lefty1 was -1.43; in assay [8], -0.0416; in assay [10], 0.12; in assay [14] it was -1.12; in assay [15], -0.128; in the assay with Torsin-1A (Homo sapiens) [16] it was -0.0233. The composite z-score was 0.316 with Torsin-1A (Homo sapiens) [17] and -0.406 in assay [18]. For the same compound, the z-score in assay [7] was 0.209; in assay [9], -1.22 (inactive); in assay [11] it was -1.65 (inactive); in assay [12], 0.0279 (inactive); in assay [13], -0.569 (inactive).

Regarding `C=CCNC(=O)[C@H]1[C@@H]2C(=O)O[C@@H](c3ccccc3)[C@@H](c3ccccc3)N2[C@@H](c2ccccc2OCCO)[C@]12C(=O)N(C(=O)OCCOC)c1ccc(C#CCNC(N)=O)cc12`, the composite z-score in assay [1] came out at 1.26; in [2], 1.17; in assay [3], 0.409; in assay [4], 0.742; in [5], 0.776; in assay [6] it was 0.104. Besides, the composite z-score is 0.629 with Lefty1; 1.11 in [8]; -0.0103 in [10]; 0.98 in [14]; 0.026 in assay [15]; 0.661 with Torsin-1A (Homo sapiens) [16]. Further, the results for the composite z-score (in the assay with Torsin-1A (Homo sapiens) [17]; in assay [18]) were 0.296 and 0.633, respectively. Besides, the z-score in [7] was 0.423; in assay [9] it was -0.963 (inactive); in assay [11], -1.76 (inactive); in assay [12], -0.471 (inactive); in assay [13], 0.948 (inactive).

`[N-]=[N+]=NCc1ccccc1C[C@]1(C(N)=O)N=C(c2ccc(OCCCO)cc2)O[C@H]1c1ccccc1CN=[N+]=[N-]`: the composite z-score is 3.15 in assay [1]; 0.974 in assay [2]; 1.21 in assay [3]; 0.98 in assay [4]; 1.01 in assay [5]; 0.19 in assay [6]. For the same compound, the composite z-score was -0.621 in the assay on Lefty1; 1.32 in [8]; 0.447 in assay [10]; 1.68 in assay [14]; 0.17 in assay [15]; 0.105 with Torsin-1A (Homo sapiens) [16]. Also, the composite z-score with Torsin-1A (Homo sapiens) [17] is 0.369; in assay [18], -0.742. For the same compound, the z-score is 1.3 in assay [7]; -3.84 (inactive) in assay [9]; -5.2 (inactive) in [11]; 1.08 (inactive) in assay [12]; -0.375 (inactive) in [13].

Regarding `CN1C2C=C(c3ccc(CO)cc3)C(C3C(=O)N(C(N)=O)C(=O)C32)C1c1cccs1` (stereo not given), the composite z-score in [1] is -0.734; in assay [2] it was -0.343; in [3], -0.0644; in assay [4], -0.25; in assay [5] it was -0.513; in [6], -0.676. Further, the composite z-score is 0.358 in the assay with Lefty1; -0.543 in [8]; -0.25 in [10]; -0.487 in assay [14]; -0.0791 in assay [15]; 0.0899 in the assay with Torsin-1A (Homo sapiens) [16]. Further, the composite z-score with Torsin-1A (Homo sapiens) [17] was 0.782; in assay [18] it was 1.4. In addition, the z-score in [7] is 1.38; in assay [9], -1.49 (inactive); in assay [11] it was -0.975 (inactive); in assay [12], 2.09 (inactive); in assay [13], -1.5 (inactive).
